Assay results as given in PubChem BioAssay AID1159580 (chemical genetic matrix, 2015).
“And” between values parts separate entries of the source, which are not always exact repeats. Equal values may be shown once. About 2,000 (36%) of roughly 5,500 compounds were called active. Inconclusive results (about 18%) are left out. The list shows a part of the results. Unmarked numbers belong to inactive results. Cut-off read from the data, not from the text of the source: active = normalized growth mostly below about 0.91 (no sharp cut-off); inconclusive = no clear call, values can overlap the other calls; inactive = mostly above about 0.92.

Assay: chemical genetic growth profiling, strain panel (AID 1159580);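 note: tested at 20 µM; growth read once vehicle control cultures reached saturation at 30 °C; 1 = growth at the plate median or of vehicle wells; lower values mean less growth of the strain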
Details: S. cerevisiae deletion strains, growth OD

Compound: CNCCCC12CCC(c3ccccc31)c1ccccc12
- normalized growth (locus YAL013W, strain DEP1, hits give low values): 0.974 and 1.01
- normalized growth (locus YAL021C, strain ccr4, hits give low values): 0.931
- normalized growth (locus YAL026C, strain drs2, hits give low values): 0.768 (active)
- normalized growth (locus YAL030W, strain snc1, hits give low values): 0.999
- normalized growth (locus YAL040C, strain CLN3, hits give low values): 1
- normalized growth (locus YBL061C, strain skt5, hits give low values): 0.979
- normalized growth (locus YBR009C, strain hhf1, hits give low values): 0.992
- normalized growth (locus YBR021W, strain FUR4, hits give low values): 0.948
- normalized growth (locus YBR023C, strain chs3, hits give low values): 0.957
- normalized growth (locus YBR171W, strain sec66, hits give low values): 0.99
- normalized growth (locus YBR229C, strain ROT2, hits give low values): 0.974
- normalized growth (locus YBR231C, strain swc5, hits give low values): 0.956
- normalized growth (locus YBR279W, strain paf1, hits give low values): 0.971
- normalized growth (locus YCL011C, strain gbp2, hits give low values): 0.963
- normalized growth (locus YCL016C, strain dcc1, hits give low values): 0.976
- normalized growth (locus YCL029C, strain bik1, hits give low values): 0.994
- normalized growth (locus YCL061C, strain MRC1 (second series), hits give low values): 0.999
- normalized growth (locus YCL069W, strain vba3, hits give low values): 1.01
- normalized growth (locus YCR088W, strain abp1, hits give low values): 0.998
- normalized growth (locus YDL005C, strain med2, hits give low values): 0.972
- normalized growth (locus YDL035C, strain GPR1, hits give low values): 0.998
- normalized growth (locus YDL040C, strain nat1, hits give low values): 0.989
- normalized growth (locus YDL074C, strain BRE1, hits give low values): 0.97
- normalized growth (locus YDL101C, strain DUN1, hits give low values): 0.981
- normalized growth (locus YDL134C, strain PPH21, hits give low values): 0.984
- normalized growth (locus YDL185W, strain tfp1, hits give low values): 0.978
- normalized growth (locus YDL192W, strain arf1, hits give low values): 0.991
- normalized growth (locus YDR001C, strain nth1, hits give low values): 0.975
- normalized growth (locus YDR069C, strain doa4, hits give low values): 0.918
- normalized growth (locus YDR101C, strain arx1, hits give low values): 1.01
- normalized growth (locus YDR137W, strain rgp1, hits give low values): 1.02
- normalized growth (locus YDR159W, strain sac3, hits give low values): 0.95
- normalized growth (locus YDR162C, strain NBP2, hits give low values): 0.996
- normalized growth (locus YDR195W, strain ref2): 1.03
- normalized growth (locus YDR297W, strain sur2, hits give low values): 0.975
- normalized growth (locus YDR318W, strain mcm21, hits give low values): 0.973
- normalized growth (locus YDR334W, strain swr1, hits give low values): 0.995
- normalized growth (locus YDR335W, strain msn5, hits give low values): 0.982
- normalized growth (locus YDR363W, strain ESC2, hits give low values): 1.01
- normalized growth (locus YDR388W, hits give low values): 0.983
- normalized growth (locus YDR392W, strain spt3, hits give low values): 0.999
- normalized growth (locus YDR502C, strain sam2, hits give low values): 0.976
- normalized growth (locus YEL003W, strain gim4, hits give low values): 0.978
- normalized growth (locus YEL037C, strain rad23, hits give low values): 0.997
- normalized growth (locus YEL061C, strain CIN8 (second series), hits give low values): 0.975
- normalized growth (locus YEL061C, strain CIN8, hits give low values): 1.01
- normalized growth (locus YER002W, strain NOP16, hits give low values): 1
- normalized growth (locus YER015W, strain faa2, hits give low values): 0.978
- normalized growth (locus YER016W, strain bim1, hits give low values): 0.996
- normalized growth (locus YER110C, hits give low values): 0.989
- normalized growth (locus YER111C, strain swi4, hits give low values): 0.995
- normalized growth (locus YER155C, strain BEM2 (second series), hits give low values): 0.977
- normalized growth (locus YER155C, strain BEM2, hits give low values): 1.01
- normalized growth (locus YER167W, strain BCK2, hits give low values): 0.989
- normalized growth (locus YFR010W, strain ubp6, hits give low values): 0.982
- normalized growth (locus YGL078C, strain dbp3, hits give low values): 0.99
- normalized growth (locus YGL086W, strain mad1, hits give low values): 0.969
- normalized growth (locus YGL167C, strain pmr1, hits give low values): 1
- normalized growth (locus YGL173C, strain kem1, hits give low values): 0.993
- normalized growth (locus YGL227W, strain vid30, hits give low values): 1
- normalized growth (locus YGL240W, strain doc1, hits give low values): 0.989
- normalized growth (locus YGL248W, strain PDE1, hits give low values): 0.964
- normalized growth (locus YGL253W, strain hxk2, hits give low values): 0.988
- normalized growth (locus YGR135W, strain pre9, hits give low values): 0.94
- normalized growth (locus YGR229C, strain SMI1, hits give low values): 0.941 and 0.953
- normalized growth (locus YGR252W, strain gcn5, hits give low values): 0.841
- normalized growth (locus YHR013C, strain ard1, hits give low values): 0.976
- normalized growth (locus YHR027C, strain rpn1, hits give low values): 0.96
- normalized growth (locus YHR030C, strain SLT2, hits give low values): 0.997 and 1.01
- normalized growth (locus YHR079C, strain IRE1 (second series), hits give low values): 0.997
- normalized growth (locus YHR079C, strain IRE1, hits give low values): 1.01
- normalized growth (locus YHR094C, strain hxt1, hits give low values): 0.997
- normalized growth (locus YHR129C, strain ARP1, hits give low values): 0.995
- normalized growth (locus YHR142W, strain chs7, hits give low values): 0.91
- normalized growth (locus YHR200W, strain rpn10, hits give low values): 0.991
- normalized growth (locus YIL066C, strain RNR3, hits give low values): 0.992
- normalized growth (locus YIL073C, strain SPO22, hits give low values): 0.918
- normalized growth (locus YIL125W, strain kgd1, hits give low values): 0.981
- normalized growth (locus YIR030C, strain dcg1, hits give low values): 0.99
- normalized growth (locus YJL092W, strain hpr5, hits give low values): 0.971
- normalized growth (locus YJL095W, strain BCK1 (second series), hits give low values): 0.973
- normalized growth (locus YJL095W, strain BCK1, hits give low values): 0.941 and 0.998
- normalized growth (locus YJL115W, strain asf1, hits give low values): 0.97
- normalized growth (locus YJL129C, strain trk1, hits give low values): 1.01
- normalized growth (locus YJL134W, strain LCB3, hits give low values): 0.982
- normalized growth (locus YJL154C, strain vps35, hits give low values): 0.975
- normalized growth (locus YJL164C, strain tpk1, hits give low values): 0.989
- normalized growth (locus YJL166W, strain qcr8, hits give low values): 0.958
- normalized growth (locus YJL168C, strain set2, hits give low values): 0.998
- normalized growth (locus YJL187C, strain SWE1 (second series), hits give low values): 0.979
- normalized growth (locus YJL187C, strain SWE1, hits give low values): 0.973
- normalized growth (locus YJR043C, strain POL32, hits give low values): 1.01
- normalized growth (locus YJR066W, strain TOR1, hits give low values): 0.949
